Measurements taken from PubChem BioAssay (NCATS).
Records with an inconclusive call do not appear. Calls of active or inactive are those of the source. Unless noted, no rule for the calls is given here.

Columns and labels:
[1] = qHTS profiling for inhibitors of Plasmodium falciparum (HB3) proliferation (AID 743324; active = well fitted curve in the direction sought with a large enough effect; an effect the other way counts as inactive or inconclusive;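 also: 100% = DMSO vehicle wells and 0% = artemisinin-treated control wells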); settings: Plasmodium falciparum HB3 blood-stage proliferation; at 28.7 µM (top of the series) unless noted
Method in brief: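 P. falciparum HB3 grown in erythrocytes (0.3% parasitemia, 2.5% hematocrit final) with compound for 72 h at 37 C, 5% CO2. Parasite DNA detected by SYBR Green after saponin/triton lysis overnight; normalized to 0.29 uM artemisinin and DMSO.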

[2] = qHTS profiling of the MIPE4 collection as inhibitors of Plasmodium falciparum (3D7) proliferation (AID 743344);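 also: scaled between DMSO vehicle wells and 0.29 µM artemisinin as full inhibition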; settings: P. falciparum 3D7 in erythrocytes, SYBR Green DNA fluorescence, 72 h; at 28.5 µM (top of the series) unless noted
Method in brief: (§1)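 Erythrocytes infected with P. falciparum (0.3% parasitemia, 2.5% hematocrit) incubated with compounds 72 h at 37 C, 5% CO2. Lysis with saponin/Triton buffer containing SYBR Green I, overnight at room temperature in the dark; DNA fluorescence (485/535 nm) normalised to 0.29 uM artemisinin and DMSO.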

[3] = qHTS profiling of the MIPE4 collection as inhibitors of Plasmodium falciparum (DD2) proliferation (AID 743345); settings: P. falciparum Dd2 in erythrocytes, SYBR Green DNA, 72 h; at 28.5 µM (top of the series) unless noted
Method in brief: as §1

[4] = qHTS profiling of the MIPE4 collection as inhibitors of Plasmodium falciparum (DD2) proliferation (Rep 2) (AID 743346); settings: P. falciparum Dd2 in erythrocytes, SYBR Green DNA, 72 h; at 28.5 µM (top of the series) unless noted
Method in brief: as §1

[5] = qHTS profiling of the MIPE4 collection as inhibitors of Plasmodium falciparum (HB3) proliferation (AID 743347);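 also: plate controls were DMSO vehicle wells for no effect and artemisinin wells for full effect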; settings: P. falciparum HB3 in erythrocytes, SYBR Green DNA, 72 h; at 28.5 µM (top of the series) unless noted
Method in brief: as §1

[6] = Cell Proliferation Assay Versus the ED40515 IL2 Dependent ATL cell lines (AID 1053195; calls by dose curve); settings: ED40515 IL2-dependent ATL cells
Method in brief: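 IL2-dependent ED40515 ATL cells grown with IL2, 1000 cells/well in phenol red-free RPMI + 5% FBS, exposed 48 hours at 37C. Viability by CellTiter-Glo luminescence after 15 min at RT; 9.2 uM bortezomib as control.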

[7] = High-throughput drug toxicity screening in the BPDCN cell line Cal-1 (AID 1224825); settings: Cal-1 BPDCN cell viability, qHTS; at 45.8 µM (top of the series) unless noted
Method in brief: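 Cal-1 cells, 500 per well in phenol-red-free RPMI with 10% FBS, exposed to compounds for 48 hours at 37C, 5% CO2. Viability read by CellTiter-Glo luminescence; percent activity normalized to DMSO (100%) and 9.2 uM bortezomib final (0%).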

[8] = qHTS assay for measurement of the activity of small molecule inhibitors on Zika virus induced Caspase-3 activity in human iPSC derived neural progenitor cells (hNPCs) (AID 1224857; active = well fitted curve in the direction sought with a large enough effect; an effect the other way counts as inactive or inconclusive; also: % of control where 0% means no effect; nearly all actives have a fitted effect of over 65% in size)
Method in brief: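 After overnight (16–20 h) culture at 350 cells/well, hNPCs get compound, then ZIKV 2 FFU/cell one hour later. Six hours on, Caspase-Glo 3/7 is added and luminescence measured.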

[9] = High-throughput drug toxicity screening in the BPDCN cell line Gen2.2 (AID 1224824); settings: Gen2.2 BPDCN cells; at 45.8 µM (top of the series) unless noted;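 also: cells exposed to compounds for 48 h before reading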
Method in brief: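 Gen2.2 cells (500/well) in phenol red-free RPMI with 10% FBS were exposed to compounds for 48 h at 37 °C, 5% CO2. Viability was read by CellTiter-Glo luminescence and normalized to DMSO (100%) and 9.2 uM bortezomib (0%).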

SMILES: CS(=O)(=O)Oc1ccc2c(NC(N)=O)c(C(=O)c3ccc(Cl)cc3Cl)oc2c1
- remaining proliferation (% of control), lower = more inhibition [1]: 94.7%
- parasite growth, % of DMSO control [2]: 49.8%
- parasite growth remaining, % of DMSO control (lower = more inhibition) [3]: 82.7%
- parasite growth, % of control (lower = inhibition) [4]: 33.3%
- growth, % of control [5]: 13.6%
- Potency [6]: 16.6 µM (active)
- viability (% of control) [7]: 13.2%
- Potency [8]: inactive

SMILES: COCC(=O)NCC=Cc1ccc2ncnc(Nc3ccc(Oc4ccc(C)nc4)c(C)c3)c2c1
- remaining proliferation (% of control), lower = more inhibition [1]: 7.14%
- parasite growth, % of DMSO control [2]: 15.6%
- parasite growth remaining, % of DMSO control (lower = more inhibition) [3]: 70.2%
- parasite growth, % of control (lower = inhibition) [4]: 29.4%
- growth, % of control [5]: 9.14%
- cell viability, % of control (lower = more cytotoxic) [9]: 222%
- viability (% of control) [7]: 20.7%
- Potency [8]: inactive

SMILES: COc1ccc(C2=N[C@H](c3ccc(Cl)cc3)[C@H](c3ccc(Cl)cc3)N2C(=O)N2CCNC(=O)C2)c(OC(C)C)c1
- remaining proliferation (% of control), lower = more inhibition [1]: 23.2%
- parasite growth, % of DMSO control [2]: 17.5%
- parasite growth remaining, % of DMSO control (lower = more inhibition) [3]: 54.6%
- parasite growth, % of control (lower = inhibition) [4]: 11.8%
- growth, % of control [5]: 12.4%
- cell viability, % of control (lower = more cytotoxic) [9]: 4.67%
- viability (% of control) [7]: 4.23%
- Potency [8]: inactive

SMILES: CN(C)c1ccc(C2Nc3ccc4ccccc4c3C3=C2C(=O)CC(C)(C)C3)cc1Br (stereo not given)
- remaining proliferation (% of control), lower = more inhibition [1]: 1.79%
- parasite growth, % of DMSO control [2]: 28.5%
- parasite growth remaining, % of DMSO control (lower = more inhibition) [3]: 15%
- cell viability, % of control (lower = more cytotoxic) [9]: 119%
- viability (% of control) [7]: 111%
- Potency [8]: inactive

SMILES: CC(C)(C)NCC(O)c1ccc(O)c(CO)c1 (stereo not given)
- cell viability, % of control (lower = more cytotoxic) [9]: 76%
- viability (% of control) [7]: 113%
- Potency [8]: inactive

SMILES: CS(=O)(=O)c1ccc(C(=O)Nc2ccc(Cl)c(-c3ccccn3)c2)c(Cl)c1
- remaining proliferation (% of control), lower = more inhibition [1]: 103%
- parasite growth, % of DMSO control [2]: 66.9%
- parasite growth remaining, % of DMSO control (lower = more inhibition) [3]: 93.4%
- parasite growth, % of control (lower = inhibition) [4]: 97%
- growth, % of control [5]: 92.4%
- cell viability, % of control (lower = more cytotoxic) [9]: 312%
- viability (% of control) [7]: 65.3%
- Potency [8]: inactive

SMILES: Cc1c(C)c2c(c(C)c1O)CCC(C)(COc1ccc(CC3SC(=O)NC3=O)cc1)O2 (stereo not given)
- remaining proliferation (% of control), lower = more inhibition [1]: 46.8%
- parasite growth, % of DMSO control [2]: 35.4%
- parasite growth remaining, % of DMSO control (lower = more inhibition) [3]: 83.4%
- cell viability, % of control (lower = more cytotoxic) [9]: 31.1%
- viability (% of control) [7]: 91.7%
- Potency [8]: inactive

SMILES: O=c1[nH]c(-c2ccc(C(F)(F)F)cc2)nc2c1CSCC2
- remaining proliferation (% of control), lower = more inhibition [1]: 29.8%
- parasite growth, % of DMSO control [2]: 74.2%
- parasite growth remaining, % of DMSO control (lower = more inhibition) [3]: 93.9%
- parasite growth, % of control (lower = inhibition) [4]: 74.7%
- cell viability, % of control (lower = more cytotoxic) [9]: 117%
- viability (% of control) [7]: 114%
- Potency [8]: inactive

SMILES: CCN(CC)CCCC(C)Nc1ccnc2cc(Cl)ccc12 (stereo not given)
- remaining proliferation (% of control), lower = more inhibition [1]: 0.178%
- parasite growth, % of DMSO control [2]: 19.3%
- parasite growth remaining, % of DMSO control (lower = more inhibition) [3]: 10.1%
- parasite growth, % of control (lower = inhibition) [4]: 15.1%
- growth, % of control [5]: 41.8%
- cell viability, % of control (lower = more cytotoxic) [9]: 103%
- viability (% of control) [7]: 21.4%
- Potency [8]: inactive

SMILES: CCCS(=O)(=O)Nc1ccc(F)c(C(=O)c2c[nH]c3ncc(-c4ccc(Cl)cc4)cc23)c1F
- remaining proliferation (% of control), lower = more inhibition [1]: 22.8%
- parasite growth, % of DMSO control [2]: 17.9%
- parasite growth remaining, % of DMSO control (lower = more inhibition) [3]: 24%
- parasite growth, % of control (lower = inhibition) [4]: 52.1%
- growth, % of control [5]: 15.2%
- cell viability, % of control (lower = more cytotoxic) [9]: 453%
- viability (% of control) [7]: 99.1%
- Potency [8]: inactive

SMILES: COc1ccccc1[C@H](c1cccc2ccccc12)[C@@](C)(C#N)C(=O)N1CCC(c2cccc(C(F)(F)F)c2)CC1
- remaining proliferation (% of control), lower = more inhibition [1]: 0.956%
- parasite growth, % of DMSO control [2]: 5.47%
- parasite growth remaining, % of DMSO control (lower = more inhibition) [3]: 8.96%
- parasite growth, % of control (lower = inhibition) [4]: 9.97%
- growth, % of control [5]: 6.38%
- cell viability, % of control (lower = more cytotoxic) [9]: 2.69%
- viability (% of control) [7]: 10.6%
- Potency [8]: inactive

SMILES: Cn1cc(-c2ccc3nnc(C(F)(F)c4ccc5ncccc5c4)n3n2)cn1
- remaining proliferation (% of control), lower = more inhibition [1]: 17.3%
- parasite growth, % of DMSO control [2]: 24.5%
- parasite growth remaining, % of DMSO control (lower = more inhibition) [3]: 70.3%
- parasite growth, % of control (lower = inhibition) [4]: 41.1%
- cell viability, % of control (lower = more cytotoxic) [9]: 55.7%
- viability (% of control) [7]: 64.2%
- Potency [8]: inactive
